According to PubChem BioAssay AID1159580 (chemical genetic matrix, 2015):
The whole screen tested about 5,500 compounds, of which about 2,000 (36%) were called active. Inconclusive results (about 18%) are left out. Rule as the data show it: active = normalized growth mostly below about 0.91 (no sharp cut-off); inconclusive = no clear call, values can overlap the other calls; inactive = mostly above about 0.92. Some of the results follow.

Assay: chemical genetic growth profiling, strain panel (AID 1159580);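 also: tested at 20 µM; growth read once vehicle control cultures reached saturation at 30 °C; 1 = growth at the plate median or of vehicle wells; lower values mean less growth of the strain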
Conditions: growth OD

Measured: normalized growth

CCOC(=O)N=Nc1c(O)[nH]c2ccc(F)cc12
inactive: S. cerevisiae deletion strains, locus YAL013W, strain DEP1, hits give low values 1.01 | S. cerevisiae deletion strains, locus YBR229C, strain ROT2, hits give low values 1.01 | S. cerevisiae deletion strains, locus YDL101C, strain DUN1, hits give low values 1.01 | S. cerevisiae deletion strains, locus YDR150W, strain NUM1, hits give low values 1 | S. cerevisiae deletion strains, locus YEL061C, strain CIN8, hits give low values 1.02 | S. cerevisiae deletion strains, locus YGR078C, strain PAC10, hits give low values 1 | S. cerevisiae deletion strains, locus YGR229C, strain SMI1, hits give low values 1 | S. cerevisiae deletion strains, locus YHR030C, strain SLT2, hits give low values 1.06 | S. cerevisiae deletion strains, locus YHR087W, strain rtc3, hits give low values 1.03 | S. cerevisiae deletion strains, locus YJR043C, strain POL32, hits give low values 1 | S. cerevisiae deletion strains, locus YJR075W, strain HOC1, hits give low values 1.02 | S. cerevisiae deletion strains, locus YKL190W, strain CNB1, hits give low values 1.01 | S. cerevisiae deletion strains, locus YLR039C, strain RIC1, hits give low values 1.02 | S. cerevisiae deletion strains, locus YLR058C, strain SHM2 (second series), hits give low values 0.997 | S. cerevisiae deletion strains, locus YLR085C, strain ARP6, hits give low values 1.01 | S. cerevisiae deletion strains, locus YLR262C, strain YPT6, hits give low values 1.01 | S. cerevisiae deletion strains, locus YML094W, strain GIM5, hits give low values 1.05 | S. cerevisiae deletion strains, locus YMR219W, strain ESC1, hits give low values 0.999 | S. cerevisiae deletion strains, locus YMR263W, strain SAP30, hits give low values 0.976 | S. cerevisiae deletion strains, locus YMR307W, strain GAS1, hits give low values 0.933 | S. cerevisiae deletion strains, locus YNL128W, strain TEP1, hits give low values 1.02 | S. cerevisiae deletion strains, locus YNL153C, strain GIM3, hits give low values 1 | S. cerevisiae deletion strains, locus YNL298W, strain CLA4 (second series), hits give low values 0.998 | S. cerevisiae deletion strains, locus YNL322C, strain KRE1, hits give low values 1.02 | S. cerevisiae deletion strains, locus YNR030W, strain Alg12, hits give low values 1.01 | S. cerevisiae deletion strains, locus YOL006C, strain TOP1, hits give low values 1.03 | S. cerevisiae deletion strains, locus YPL055C, strain LGE1, hits give low values 1.04 | S. cerevisiae deletion strains, locus YPL241C, strain CIN2, hits give low values 0.889 | S. cerevisiae deletion strains, locus YPR135W, strain CTF4, hits give low values 1.08 | S. cerevisiae strains, strain wild type, hits give low values 1
